# Test results reported in PubChem BioAssay (NCI).
# Where “and” joins values, the source holds several entries; their conditions need not be identical. Identical values can stand only once. Compounds without any hit were thinned out: in the full panel of roughly 83,000, 20% have a hit.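 Testing used 96-well plates and a 48-hour single-concentration exposure. Example: -40 means 40% of the starting cells died.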 A number with no mark means an inactive call. Calls of active or inactive are those of the source. Rule for the calls: active = growth percent below 10; inactive = the rest.
# Tests used:
# Assay in all cases: NCI-60 one-dose screen, 48 h (100 = growth as untreated, 0 = no growth, -100 = all killed)
# Conditions in all cases: 10 µM unless noted
# NCI/ADR-RES ovarian = system: NCI/ADR-RES ovarian
# T-47D breast = system: T-47D breast
# BT-549 breast = system: BT-549 breast
# MDA-MB-435 melanoma = system: MDA-MB-435 melanoma
# SW-620 colon = system: SW-620 colon
# MCF7 breast = system: MCF7 breast
# HCT-116 colon = system: HCT-116 colon
# KM12 colon = system: KM12 colon
# HCC-2998 colon = system: HCC-2998 colon
Compound,growth (NCI/ADR-RES ovarian),growth (T-47D breast),growth (BT-549 breast),growth (MDA-MB-435 melanoma),growth (SW-620 colon),growth (MCF7 breast),growth (HCT-116 colon),growth (KM12 colon),growth (HCC-2998 colon)
O=C(O)C(Br)CBr (configuration not stated),101%,89.6%,100%,103%,105%,87.9%,94.8%,104%,
Cc1nc2ccccc2c(=O)n1-c1ccccc1F,112%,79.1%,105%,,105%,93.9%,98.7%,105%,108%
CC[C@H](C)[C@H](NC(=O)[C@H]1CCCCN1C)C(=O)N(C)[C@H](C[C@@H](OC(C)=O)c1cccc(C(=O)N[C@@H](Cc2ccccc2)C[C@H](C)C(=O)OC)n1)C(C)C,13.4%,63.6%,-22.5% (active),-29.2% (active),24.6%,12.7%,-5.08% (active),4.26% (active),15.4%
CCCn1cc2c3c(cccc31)[C@H]1C[C@@H](C)CN(C)[C@@H]1C2,78.8%,72.6%,89%,112%,90.1%,85%,53%,97.6%,95.7%
CC1=CC(=Nc2ccc(N(CCCl)CCCl)cc2)C=C(C)C1=O,19.8%,-17.7% (active),52.5%,35.4%,3.05% (active),,7.59% (active),59.8%,55.6%
COC(=O)C1=CO[C@@H](C)[C@@H]2CN3CCc4c([nH]c5cc(OC)ccc45)[C@@H]3C[C@H]12,93.8%,93.2%,105%,107%,99.9%,91.1%,103%,109%,
COc1ccc2c(c1)c(-c1nc(-c3cn(C)c4ncccc34)cs1)cn2CCCCN1CCOCC1,59.6%,64.5%,76.8%,,-77.1% (active),15.1%,11.4%,-5.62% (active),7.68% (active)
C=C[Se]CC(=O)/C=C/c1ccccc1,87.9%,82.3%,108%,83.7%,87.9%,87.2%,56.1%,26.6%,85.4%
N#CCc1ccc(CC#N)cc1,110%,87.5%,95.9%,102%,96.7%,91.4%,98.6%,102%,108%
CC[CH2][Sn]([Cl])([Cl])[CH2]CC.Oc1ccccc1C=NCCN=Cc1ccccc1O,90.7% and 91.1%,-86.4% (active) and -71% (active),72.7% and 37.4%,71.8% and 50.1%,2.07% (active) and -59.7% (active),21.9% and 17.1%,66.2% and 60.3%,88.4% and 79.7%,66.5% and 52.5%
C/C=C(/C)C(=O)O[C@H]1CC[C@@]2(C)[C@@H]3CC[C@H]4[C@]5(O)C[C@H](O)[C@@]6(O)[C@@H](CN7C[C@@H](C)CC[C@H]7[C@@]6(C)O)[C@]5(O)C[C@@]42O[C@@]13O,111%,118%,,,111%,98.3%,47.5%,122%,137%
c1ccc2c(c1)sc1ccccc12,99.4%,,96.7%,92.8%,106%,102%,96.6%,103%,97.3%
CC[C@H](C)[C@H](NC(=O)c1cnccn1)C(=O)N(C)[C@H](C[C@@H](OC(C)=O)c1nc(C(=O)N[C@@H](Cc2ccccc2)C[C@H](C)C(=O)OC)cs1)C(C)C,14.4%,61.2%,-7.25% (active),,23.6%,15.5%,-9.21% (active),3.34% (active),22.3%
O=c1[nH]c(=O)[nH]c(=O)[nH]1,102%,102%,145%,,108%,97.1%,97.2%,107%,117%
O=[N+]([O-])c1c(Cl)cc(Cl)c([N+](=O)[O-])c1Cl,103%,22.2%,114%,,65.6%,45.9%,88.5%,-2.82% (active),114%
C[C@]12CC[C@H]3[C@@H](C[C@@H]4SC(Nc5ccccc5)=N[C@@]45C/C(=N/O)CC[C@]35C)[C@@H]1CCC2=O,86.2%,64.4%,35.6%,,34.8%,28.4%,9.01% (active),67.8%,102%
CCCCOC(N)=O,106%,102%,,110%,113%,114%,98.4%,106%,
O=C=Nc1ccc(Br)cc1,107%,,98.3%,108%,103%,97.8%,94.3%,105%,100%
